# Results as given in paper PMC7862700, “An all-to-all approach to the identification of sequence-specific readers for epigenetic DNA modifications on cytosine”.
# Experiments:
# Assay in all cases: DAPPL (digital affinity profiling via proximity ligation, sequencing); 10 mM Tris-HCl pH 7.5, 50 mM NaCl, 1 mM DTT, 4% glycerol, room temperature, 30 min; GST-TFs on glutathione beads, 16-mer random dsDNA library, 0.1% formaldehyde crosslink after washing; high values mean tight binding
# [1] = target: ETV5 (Homo sapiens, UniProt P41161 1-510); conditions: protein: recombinant; tags: N-terminal GST; dsDNA, one strand shown
# How it was run: (§1)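 Binding signal is each hexamer's read frequency for a factor divided by its frequency in the tag-only sample. The factors were GST-fused human transcription factors from yeast, captured on glutathione beads, DNA-barcoded and pooled with that sample. Pools were incubated with 200 nmole of a random double-stranded 16-mer DNA library in Tris/NaCl/DTT/glycerol buffer at room temperature for 30 min, then washed, crosslinked with 0.1% formaldehyde, proximity-ligated with BsaI/T4 ligase (1 h, 37 °C), PCR-amplified and sequenced on an Illumina NextSeq500.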
# [2] = target: HSF1 (Homo sapiens, UniProt Q00613 1-529); conditions: protein: recombinant; tags: N-terminal GST; chain copies: 3; dsDNA, one strand shown
# How it was run: as §1
# [3] = target: ELF4 (Homo sapiens, UniProt Q99607 1-663); conditions: protein: recombinant; tags: N-terminal GST; dsDNA, one strand shown
# How it was run: as §1
# [4] = target: T1, ELK4 (Homo sapiens, UniProt P28324-2 1-405); conditions: protein: recombinant; tags: N-terminal GST; dsDNA, one strand shown
# T1 sequence: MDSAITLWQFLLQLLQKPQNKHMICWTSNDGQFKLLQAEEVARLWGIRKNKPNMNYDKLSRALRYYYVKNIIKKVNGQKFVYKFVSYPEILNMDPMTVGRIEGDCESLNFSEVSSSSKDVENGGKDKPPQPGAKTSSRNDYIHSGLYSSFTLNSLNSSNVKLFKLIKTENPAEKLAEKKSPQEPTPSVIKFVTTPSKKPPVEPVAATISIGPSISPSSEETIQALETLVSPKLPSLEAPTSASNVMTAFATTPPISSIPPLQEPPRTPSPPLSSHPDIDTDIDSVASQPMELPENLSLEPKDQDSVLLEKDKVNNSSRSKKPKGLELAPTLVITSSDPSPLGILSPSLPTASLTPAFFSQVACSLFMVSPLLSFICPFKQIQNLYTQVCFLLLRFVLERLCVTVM
# How it was run: as §1
# [5] = target: T2, ETV2 (Homo sapiens, UniProt O00321 1-342); conditions: protein: recombinant; tags: N-terminal GST; dsDNA, one strand shown
# T2 sequence: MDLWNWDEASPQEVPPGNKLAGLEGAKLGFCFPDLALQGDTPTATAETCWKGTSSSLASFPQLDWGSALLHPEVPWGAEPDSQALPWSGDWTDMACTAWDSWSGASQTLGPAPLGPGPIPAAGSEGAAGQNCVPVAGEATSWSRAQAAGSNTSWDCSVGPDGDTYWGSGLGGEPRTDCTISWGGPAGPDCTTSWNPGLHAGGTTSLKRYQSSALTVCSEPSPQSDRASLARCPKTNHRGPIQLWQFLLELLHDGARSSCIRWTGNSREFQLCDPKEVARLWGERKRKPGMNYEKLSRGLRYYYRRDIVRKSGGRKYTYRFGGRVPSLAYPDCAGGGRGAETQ
# How it was run: as §1
# [6] = target: T3, ELF3 (Homo sapiens, UniProt P78545 1-371); conditions: protein: recombinant; tags: N-terminal GST; dsDNA, one strand shown
# T3 sequence: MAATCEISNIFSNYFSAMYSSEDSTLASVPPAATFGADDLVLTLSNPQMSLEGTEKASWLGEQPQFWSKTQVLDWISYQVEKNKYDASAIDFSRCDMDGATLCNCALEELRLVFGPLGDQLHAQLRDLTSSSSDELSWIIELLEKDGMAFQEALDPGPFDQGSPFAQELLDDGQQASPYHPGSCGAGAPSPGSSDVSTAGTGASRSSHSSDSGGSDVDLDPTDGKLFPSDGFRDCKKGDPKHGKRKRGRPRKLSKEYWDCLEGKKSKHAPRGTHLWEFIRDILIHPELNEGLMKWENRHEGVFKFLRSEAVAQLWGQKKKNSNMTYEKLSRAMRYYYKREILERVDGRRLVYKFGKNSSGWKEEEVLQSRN
# How it was run: as §1
# [7] = target: CRX (Homo sapiens, UniProt O43186 1-299); conditions: protein: recombinant; tags: N-terminal GST; dsDNA, one strand shown
# How it was run: as §1
# [8] = target: ETV1 (Homo sapiens, UniProt P50549 1-477); conditions: protein: recombinant; tags: N-terminal GST; dsDNA, one strand shown
# How it was run: as §1
# [9] = target: T4, ERF (Homo sapiens, UniProt P50548 1-548); conditions: protein: recombinant; tags: N-terminal GST; dsDNA, one strand shown
# T4 sequence: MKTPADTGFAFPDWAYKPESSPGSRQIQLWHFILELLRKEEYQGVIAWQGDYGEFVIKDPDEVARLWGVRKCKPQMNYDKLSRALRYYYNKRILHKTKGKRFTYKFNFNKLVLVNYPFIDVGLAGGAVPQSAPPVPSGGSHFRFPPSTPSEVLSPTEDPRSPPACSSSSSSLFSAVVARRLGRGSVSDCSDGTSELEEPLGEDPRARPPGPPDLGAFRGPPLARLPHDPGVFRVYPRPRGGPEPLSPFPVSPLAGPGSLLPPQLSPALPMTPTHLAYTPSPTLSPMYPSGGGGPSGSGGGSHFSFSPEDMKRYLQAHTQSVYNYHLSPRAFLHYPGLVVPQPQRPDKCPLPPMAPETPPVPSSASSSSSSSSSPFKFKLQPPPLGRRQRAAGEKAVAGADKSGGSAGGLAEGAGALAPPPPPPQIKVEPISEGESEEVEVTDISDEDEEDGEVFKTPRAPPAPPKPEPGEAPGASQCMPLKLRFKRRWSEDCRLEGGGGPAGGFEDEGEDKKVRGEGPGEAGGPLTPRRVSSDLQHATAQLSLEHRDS
# How it was run: as §1
# [10] = target: T5, ETV3L (Homo sapiens, UniProt Q6ZN32 1-361); conditions: protein: recombinant; tags: N-terminal GST; dsDNA, one strand shown
# T5 sequence: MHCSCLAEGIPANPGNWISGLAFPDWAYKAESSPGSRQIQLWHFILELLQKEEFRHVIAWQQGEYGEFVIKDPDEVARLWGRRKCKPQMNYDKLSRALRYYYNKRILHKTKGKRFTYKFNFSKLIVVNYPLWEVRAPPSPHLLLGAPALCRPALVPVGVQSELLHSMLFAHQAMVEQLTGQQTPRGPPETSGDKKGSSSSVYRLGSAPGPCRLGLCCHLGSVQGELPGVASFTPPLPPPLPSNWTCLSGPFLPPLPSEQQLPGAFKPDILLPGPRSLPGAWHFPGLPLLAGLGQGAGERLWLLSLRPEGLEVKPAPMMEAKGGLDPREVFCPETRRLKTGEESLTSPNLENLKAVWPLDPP
# How it was run: as §1
# [11] = target: T6, ETS2 (Homo sapiens, UniProt P15036 1-469); conditions: protein: recombinant; tags: N-terminal GST; dsDNA, one strand shown
# T6 sequence: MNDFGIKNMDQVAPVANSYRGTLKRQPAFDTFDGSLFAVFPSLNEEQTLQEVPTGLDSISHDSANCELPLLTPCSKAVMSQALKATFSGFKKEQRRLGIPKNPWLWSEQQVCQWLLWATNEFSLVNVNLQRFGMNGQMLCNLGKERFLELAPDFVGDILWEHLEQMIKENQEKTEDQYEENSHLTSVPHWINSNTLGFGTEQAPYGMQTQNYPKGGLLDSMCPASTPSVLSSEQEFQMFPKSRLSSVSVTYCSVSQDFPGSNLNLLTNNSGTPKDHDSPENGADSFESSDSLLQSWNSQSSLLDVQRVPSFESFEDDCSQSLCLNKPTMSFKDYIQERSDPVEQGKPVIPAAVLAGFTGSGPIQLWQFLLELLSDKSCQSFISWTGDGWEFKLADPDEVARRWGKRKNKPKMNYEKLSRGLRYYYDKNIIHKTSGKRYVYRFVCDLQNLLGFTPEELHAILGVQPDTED
# How it was run: as §1
# [12] = target: T7, SPDEF (Homo sapiens, UniProt O95238 1-335); conditions: protein: recombinant; tags: N-terminal GST; dsDNA, one strand shown
# T7 sequence: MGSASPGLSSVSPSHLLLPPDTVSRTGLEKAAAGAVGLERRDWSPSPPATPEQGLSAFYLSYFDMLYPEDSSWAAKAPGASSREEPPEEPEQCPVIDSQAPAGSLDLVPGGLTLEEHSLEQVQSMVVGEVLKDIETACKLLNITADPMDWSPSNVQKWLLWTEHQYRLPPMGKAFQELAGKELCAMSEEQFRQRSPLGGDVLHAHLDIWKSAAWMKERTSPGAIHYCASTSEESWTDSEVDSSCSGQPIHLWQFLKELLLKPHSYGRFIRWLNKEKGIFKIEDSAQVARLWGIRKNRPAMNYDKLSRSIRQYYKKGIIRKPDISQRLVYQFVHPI
# How it was run: as §1
# [13] = target: T8, ETV7 (Homo sapiens, UniProt Q9Y603 1-341); conditions: protein: recombinant; tags: N-terminal GST; dsDNA, one strand shown
# T8 sequence: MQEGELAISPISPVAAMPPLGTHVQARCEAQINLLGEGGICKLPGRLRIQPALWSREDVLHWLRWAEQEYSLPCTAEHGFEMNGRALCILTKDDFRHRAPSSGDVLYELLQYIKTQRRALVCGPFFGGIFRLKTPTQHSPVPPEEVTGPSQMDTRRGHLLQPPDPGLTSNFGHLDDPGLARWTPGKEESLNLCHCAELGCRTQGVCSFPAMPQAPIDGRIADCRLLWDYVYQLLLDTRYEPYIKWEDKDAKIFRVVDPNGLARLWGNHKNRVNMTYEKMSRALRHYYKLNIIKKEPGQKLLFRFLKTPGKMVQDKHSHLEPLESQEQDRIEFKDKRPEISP
# How it was run: as §1
# [14] = target: T9, ETV3 (Homo sapiens, UniProt P41162-2 1-143); conditions: protein: recombinant; tags: N-terminal GST; dsDNA, one strand shown
# T9 sequence: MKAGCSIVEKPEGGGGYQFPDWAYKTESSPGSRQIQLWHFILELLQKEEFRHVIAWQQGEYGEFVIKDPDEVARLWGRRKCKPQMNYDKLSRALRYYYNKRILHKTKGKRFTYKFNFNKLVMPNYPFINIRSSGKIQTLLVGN
# How it was run: as §1
# [15] = target: ETV6 (Homo sapiens, UniProt P41212 1-452); conditions: protein: recombinant; tags: N-terminal GST; dsDNA, one strand shown
# How it was run: as §1
# [16] = target: T10, FEV (Homo sapiens, UniProt Q99581 1-238); conditions: protein: recombinant; tags: N-terminal GST; dsDNA, one strand shown
# T10 sequence: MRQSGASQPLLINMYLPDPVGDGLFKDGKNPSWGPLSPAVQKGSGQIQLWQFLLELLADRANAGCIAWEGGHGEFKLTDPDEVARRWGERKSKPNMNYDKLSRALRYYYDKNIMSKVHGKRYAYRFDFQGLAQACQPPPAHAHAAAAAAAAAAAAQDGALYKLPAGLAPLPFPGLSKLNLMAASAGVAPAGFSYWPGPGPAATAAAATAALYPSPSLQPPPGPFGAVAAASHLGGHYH
# How it was run: as §1
# [17] = target: T11, ELF5 (Homo sapiens, UniProt Q9UKW6-2 1-255); conditions: protein: recombinant; tags: N-terminal GST; dsDNA, one strand shown
# T11 sequence: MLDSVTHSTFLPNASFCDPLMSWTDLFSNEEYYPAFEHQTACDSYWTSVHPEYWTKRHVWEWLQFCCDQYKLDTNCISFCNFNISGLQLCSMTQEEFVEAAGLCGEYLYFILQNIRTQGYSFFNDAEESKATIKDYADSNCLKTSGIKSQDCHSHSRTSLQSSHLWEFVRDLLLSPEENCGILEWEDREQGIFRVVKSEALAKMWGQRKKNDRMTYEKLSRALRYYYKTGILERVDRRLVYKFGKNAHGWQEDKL
# How it was run: as §1
# HSF1, sequence (Q00613 whole entry): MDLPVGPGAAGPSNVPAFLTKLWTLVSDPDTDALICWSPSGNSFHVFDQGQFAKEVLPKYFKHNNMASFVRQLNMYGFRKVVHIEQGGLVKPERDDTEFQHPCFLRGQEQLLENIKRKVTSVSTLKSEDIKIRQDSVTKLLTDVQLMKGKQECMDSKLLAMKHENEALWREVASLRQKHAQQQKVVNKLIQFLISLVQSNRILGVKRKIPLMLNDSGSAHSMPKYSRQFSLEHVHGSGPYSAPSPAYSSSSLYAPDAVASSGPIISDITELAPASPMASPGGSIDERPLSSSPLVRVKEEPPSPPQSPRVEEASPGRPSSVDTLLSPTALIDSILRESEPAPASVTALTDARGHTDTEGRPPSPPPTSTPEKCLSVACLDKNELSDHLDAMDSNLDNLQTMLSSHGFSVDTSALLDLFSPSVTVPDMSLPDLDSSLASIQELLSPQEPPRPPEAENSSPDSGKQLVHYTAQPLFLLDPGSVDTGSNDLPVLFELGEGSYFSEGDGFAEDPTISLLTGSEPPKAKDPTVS
# ETV6, sequence (P41212 whole entry): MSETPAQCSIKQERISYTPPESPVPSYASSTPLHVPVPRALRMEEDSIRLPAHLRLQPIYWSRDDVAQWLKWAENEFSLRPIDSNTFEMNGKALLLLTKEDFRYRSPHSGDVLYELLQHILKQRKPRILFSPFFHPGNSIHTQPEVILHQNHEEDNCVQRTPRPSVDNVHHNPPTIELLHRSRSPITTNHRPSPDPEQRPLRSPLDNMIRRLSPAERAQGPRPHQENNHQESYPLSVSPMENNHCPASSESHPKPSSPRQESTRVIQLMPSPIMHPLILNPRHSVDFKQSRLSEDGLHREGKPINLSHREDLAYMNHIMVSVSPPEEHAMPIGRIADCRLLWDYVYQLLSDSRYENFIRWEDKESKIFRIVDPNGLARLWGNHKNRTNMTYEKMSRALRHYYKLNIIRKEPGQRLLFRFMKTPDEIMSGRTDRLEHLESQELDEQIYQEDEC
# ETV5, sequence (P41161 whole entry, the tested form may be a part): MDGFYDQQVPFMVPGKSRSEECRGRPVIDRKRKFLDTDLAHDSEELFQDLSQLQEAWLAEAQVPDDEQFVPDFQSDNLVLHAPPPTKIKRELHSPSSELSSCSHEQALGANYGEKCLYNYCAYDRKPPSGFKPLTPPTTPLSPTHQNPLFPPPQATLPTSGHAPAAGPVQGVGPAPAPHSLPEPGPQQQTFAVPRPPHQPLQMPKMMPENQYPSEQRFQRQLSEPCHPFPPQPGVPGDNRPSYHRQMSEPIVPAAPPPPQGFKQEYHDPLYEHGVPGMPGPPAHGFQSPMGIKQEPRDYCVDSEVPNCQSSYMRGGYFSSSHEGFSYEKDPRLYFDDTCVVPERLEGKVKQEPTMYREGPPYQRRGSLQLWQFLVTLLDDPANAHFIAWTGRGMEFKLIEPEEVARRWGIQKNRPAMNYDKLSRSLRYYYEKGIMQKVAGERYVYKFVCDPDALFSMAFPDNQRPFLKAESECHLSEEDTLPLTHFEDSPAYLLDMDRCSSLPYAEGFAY
# ETV1, sequence (P50549 whole entry): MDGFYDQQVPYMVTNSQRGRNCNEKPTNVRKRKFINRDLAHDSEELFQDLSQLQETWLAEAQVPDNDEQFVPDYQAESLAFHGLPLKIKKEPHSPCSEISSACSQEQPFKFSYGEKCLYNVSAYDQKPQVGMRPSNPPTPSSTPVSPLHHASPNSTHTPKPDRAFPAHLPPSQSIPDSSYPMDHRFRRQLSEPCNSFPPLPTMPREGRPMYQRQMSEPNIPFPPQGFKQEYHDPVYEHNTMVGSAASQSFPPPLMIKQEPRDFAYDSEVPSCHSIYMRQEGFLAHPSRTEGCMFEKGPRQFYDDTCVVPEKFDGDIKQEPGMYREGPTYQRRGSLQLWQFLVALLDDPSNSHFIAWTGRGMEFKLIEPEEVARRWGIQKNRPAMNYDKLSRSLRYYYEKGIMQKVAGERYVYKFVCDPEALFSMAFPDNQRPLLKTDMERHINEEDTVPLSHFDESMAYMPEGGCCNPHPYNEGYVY
# ELF4, sequence (Q99607 whole entry): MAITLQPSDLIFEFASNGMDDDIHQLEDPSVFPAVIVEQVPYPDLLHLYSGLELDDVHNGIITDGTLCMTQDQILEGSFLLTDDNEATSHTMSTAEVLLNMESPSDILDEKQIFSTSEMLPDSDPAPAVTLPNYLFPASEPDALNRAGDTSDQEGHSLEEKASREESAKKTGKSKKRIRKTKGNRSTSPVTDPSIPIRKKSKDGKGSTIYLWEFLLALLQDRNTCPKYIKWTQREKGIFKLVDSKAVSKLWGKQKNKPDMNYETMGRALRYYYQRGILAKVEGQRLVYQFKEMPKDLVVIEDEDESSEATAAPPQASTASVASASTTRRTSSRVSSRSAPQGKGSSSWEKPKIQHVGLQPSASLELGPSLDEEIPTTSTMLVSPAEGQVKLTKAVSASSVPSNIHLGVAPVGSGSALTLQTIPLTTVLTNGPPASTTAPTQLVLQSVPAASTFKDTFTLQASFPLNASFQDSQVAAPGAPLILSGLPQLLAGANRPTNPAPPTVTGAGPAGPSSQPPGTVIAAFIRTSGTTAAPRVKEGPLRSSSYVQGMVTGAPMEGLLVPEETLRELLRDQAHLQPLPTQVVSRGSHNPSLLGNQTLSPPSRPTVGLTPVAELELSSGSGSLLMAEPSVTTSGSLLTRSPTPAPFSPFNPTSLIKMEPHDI
# CRX, sequence (O43186 whole entry): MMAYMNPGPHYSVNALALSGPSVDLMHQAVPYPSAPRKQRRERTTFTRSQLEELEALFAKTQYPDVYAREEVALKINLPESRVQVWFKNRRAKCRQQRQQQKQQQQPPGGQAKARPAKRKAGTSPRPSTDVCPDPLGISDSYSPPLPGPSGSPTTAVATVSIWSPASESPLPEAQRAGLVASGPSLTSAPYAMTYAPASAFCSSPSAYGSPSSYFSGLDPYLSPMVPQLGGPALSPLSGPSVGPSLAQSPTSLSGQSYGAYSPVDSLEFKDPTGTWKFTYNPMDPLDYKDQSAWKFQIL
Sequence,binding signal [1],binding signal [2],binding signal [3],binding signal [4],binding signal [5],binding signal [6],binding signal [7],binding signal [8],binding signal [9],binding signal [10],binding signal [11],binding signal [12],binding signal [13],binding signal [14],binding signal [15],binding signal [16],binding signal [17]
ATTGAA,"1.05 fold enrichment (6-mer frequency, TF over GST control)","1.01 fold enrichment (6-mer frequency, TF over GST control)","1.01 fold enrichment (6-mer frequency, TF over GST control)","1.06 fold enrichment (6-mer frequency, TF over GST control)","1 fold enrichment (6-mer frequency, TF over GST control)","1.07 fold enrichment (6-mer frequency, TF over GST control)","1.06 fold enrichment (6-mer frequency, TF over GST control)","1.15 fold enrichment (6-mer frequency, TF over GST control)","1.14 fold enrichment (6-mer frequency, TF over GST control)","1.1 fold enrichment (6-mer frequency, TF over GST control)","1.09 fold enrichment (6-mer frequency, TF over GST control)","1.07 fold enrichment (6-mer frequency, TF over GST control)","1.14 fold enrichment (6-mer frequency, TF over GST control)","1.03 fold enrichment (6-mer frequency, TF over GST control)","1.08 fold enrichment (6-mer frequency, TF over GST control)",,
CTTTCG,"1.27 fold enrichment (6-mer frequency, TF over GST control)","1.65 fold enrichment (6-mer frequency, TF over GST control)","1.19 fold enrichment (6-mer frequency, TF over GST control)","1.4 fold enrichment (6-mer frequency, TF over GST control)","1.3 fold enrichment (6-mer frequency, TF over GST control)","1.4 fold enrichment (6-mer frequency, TF over GST control)","1.37 fold enrichment (6-mer frequency, TF over GST control)","1.36 fold enrichment (6-mer frequency, TF over GST control)","1.23 fold enrichment (6-mer frequency, TF over GST control)","1.29 fold enrichment (6-mer frequency, TF over GST control)","1.32 fold enrichment (6-mer frequency, TF over GST control)","1.22 fold enrichment (6-mer frequency, TF over GST control)","1.3 fold enrichment (6-mer frequency, TF over GST control)","1.16 fold enrichment (6-mer frequency, TF over GST control)","1.23 fold enrichment (6-mer frequency, TF over GST control)","1.26 fold enrichment (6-mer frequency, TF over GST control)","1.26 fold enrichment (6-mer frequency, TF over GST control)"
